Assay results taken from PubChem BioAssay AID1159580 (chemical genetic matrix, 2015).
Out of some 5,500 compounds screened, about 2,000 (36%) were called active. Not shown: some 18% with an inconclusive outcome. Cut-off read from the data, not from the text of the source: active = normalized growth mostly below about 0.91 (no sharp cut-off); inconclusive = no clear call, values can overlap the other calls; inactive = mostly above about 0.92. Some of the results follow.

Test: chemical genetic growth profiling, strain panel (AID 1159580);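 note: tested at 20 µM; growth read once vehicle control cultures reached saturation at 30 °C; 1 = growth at the plate median or of vehicle wells; lower values mean less growth of the strain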
Settings: S. cerevisiae deletion strains, growth OD

Measured: normalized growth

CC(=O)OC1CC2C(C)(C)CCCC2(C)C2CCC3(C)C(c4ccoc4)OC(=O)C4OC43C12C (stereo not drawn)
inactive: locus YAL013W, strain DEP1, active compounds read low 0.993 | locus YBR021W, strain FUR4, active compounds read low 0.981 | locus YBR229C, strain ROT2, active compounds read low 0.995 | locus YCL029C, strain bik1, active compounds read low 1.02 | locus YDL035C, strain GPR1, active compounds read low 0.975 | locus YDL074C, strain BRE1, active compounds read low 0.988 | locus YDL101C, strain DUN1, active compounds read low 1.02 | locus YDL134C, strain PPH21, active compounds read low 0.987 | locus YDL185W, strain tfp1, active compounds read low 1.03 | locus YDL192W, strain arf1, active compounds read low 1.01 | locus YDR101C, strain arx1, active compounds read low 1.02 | locus YDR150W, strain NUM1, active compounds read low 1 | locus YDR162C, strain NBP2, active compounds read low 0.979 | locus YDR318W, strain mcm21, active compounds read low 1.01 | locus YDR388W, active compounds read low 1.01 | locus YDR502C, strain sam2, active compounds read low 0.999 | locus YEL061C, strain CIN8, active compounds read low 1 | locus YER110C, active compounds read low 1.02 | locus YER155C, strain BEM2, active compounds read low 1 | locus YER167W, strain BCK2, active compounds read low 1 | locus YGL078C, strain dbp3, active compounds read low 1.01 | locus YGL086W, strain mad1, active compounds read low 1 | locus YGL248W, strain PDE1, active compounds read low 1 | locus YGR135W, strain pre9, active compounds read low 1 | locus YGR252W, strain gcn5, active compounds read low 0.914 | locus YHR030C, strain SLT2, active compounds read low 1.01 | locus YHR079C, strain IRE1 (second series), active compounds read low 1.01 | locus YHR094C, strain hxt1, active compounds read low 1.01 | locus YHR129C, strain ARP1, active compounds read low 1 | locus YHR200W, strain rpn10, active compounds read low 1 | locus YIL066C, strain RNR3, active compounds read low 1 | locus YIL073C, strain SPO22, active compounds read low 1.02 | locus YIL125W, strain kgd1, active compounds read low 1.01 | locus YIR030C, strain dcg1, active compounds read low 1.01 | locus YJL095W, strain BCK1, active compounds read low 0.991 | locus YJL134W, strain LCB3, active compounds read low 1.01 | locus YJL168C, strain set2, active compounds read low 1.01 | locus YJL187C, strain SWE1 (second series), active compounds read low 0.999 | locus YJR043C, strain POL32, active compounds read low 0.978 | locus YJR075W, strain HOC1, active compounds read low 0.995 | locus YKL009W, strain mrt4, active compounds read low 1 | locus YKL068W, active compounds read low 1.01 | locus YKL085W, strain MDH1 (second series), active compounds read low 1 | locus YKL085W, strain MDH1, active compounds read low 1 | locus YKL190W, strain CNB1, active compounds read low 1 | locus YKR001C, strain vps1, active compounds read low 0.993 | locus YLR039C, strain RIC1, active compounds read low 1.01 | locus YLR058C, strain SHM2, active compounds read low 1.01 | locus YLR102C, strain apc9, active compounds read low 1.01 | locus YLR262C, strain YPT6, active compounds read low 1.03 | locus YLR268W, strain sec22, active compounds read low 1.01 | locus YLR330W, strain CHS5, active compounds read low 1.01 | locus YLR342W, strain FKS1 (second series), active compounds read low 0.954 | locus YLR371W, strain rom2, active compounds read low 1.02 | locus YLR418C, strain cdc73, active compounds read low 1.01 | locus YML016C, strain PPZ1, active compounds read low 1.01 | locus YML032C, strain rad52, active compounds read low 1.01 | locus YML124C, strain tub3, active compounds read low 1.02 | locus YMR078C, strain ctf18, active compounds read low 1.02 | locus YMR223W, strain ubp8, active compounds read low 1 | locus YMR263W, strain SAP30, active compounds read low 1.01 | locus YMR307W, strain GAS1, active compounds read low 0.854 | locus YNL067W, strain RPL9B, active compounds read low 1.02 | locus YNL153C, strain GIM3, active compounds read low 1 | locus YNL233W, strain BNI4, active compounds read low 0.99 | locus YNL250W, strain rad50, active compounds read low 1.01 | locus YNL271C, strain bni1, active compounds read low 0.998 | locus YNL298W, strain CLA4, active compounds read low 1.01 | locus YNL307C, strain MCK1, active compounds read low 1.01 | locus YNR052C, strain pop2, active compounds read low 1.01 | locus YOL012C, strain htz1 0.802 | locus YOL147C, strain pex11, active compounds read low 1.01 | locus YOR061W, strain CKA2, active compounds read low 1.01 | locus YOR069W, strain VPS5, active compounds read low 1.01 | locus YOR136W, strain idh2, active compounds read low 1.01 | locus YOR144C, strain elg1, active compounds read low 1.01 | locus YOR184W, strain ser1, active compounds read low 1.01 | locus YOR316C, strain cot1, active compounds read low 1.01 | locus YPR119W, strain clb2, active compounds read low 1.01 | locus YPR141C, strain kar3, active compounds read low 1.02 | locus YPR163C, strain tif3, active compounds read low 1.02 | locus YPR167C, strain met16, active compounds read low 1.01 | strain wtn01, active compounds read low 1
